Compound activity (PubChem BioAssay)
Most compounds without a hit are left out; they make up all but 3.5% or so of the library.
BoNT-F LC inh: BoNT F light chain protease inhibition; inhibition, % at 10 µM; 360,000 compounds, 0.22% hits; Multiplex microsphere protease cleavage assay, flow cytometry; in the data active means inhibition above about 35%, passing the limit was not always enough; inconclusive means no clear call, values can overlap the other calls; further: plate controls were buffer without enzyme for full effect and enzyme alone for no effect
BoNT A protease: BoNT A light chain protease inhibition | multiplex microsphere protease substrate cleavage, flow cytometry | inhibition, % at 10 µM | 360,000 compounds, 0.17% hits; further: plate controls were buffer without enzyme for full effect and enzyme alone for no effect
Autofluor counter: compound fluorescence in toxin protease inhibitor counterscreen; fluorescence intensity (no concentration beside the values); compound autofluorescence counterscreen, microsphere flow cytometry; stronger effect = higher value; 360,000 compounds, 3.1% hits; in the data active means fluorescence intensity above about 16000; inconclusive means no clear call, values can overlap the other calls
Anthrax LF inh2: anthrax lethal factor protease inhibition | AID 588501 | 360,000 compounds, 0.12% hits | multiplex microsphere protease cleavage assay, LF | inhibition, % at 10 µM | P15917; further: plate controls were buffer without enzyme for full effect and enzyme alone for no effect
Target sequence (P15917 whole entry, looked up): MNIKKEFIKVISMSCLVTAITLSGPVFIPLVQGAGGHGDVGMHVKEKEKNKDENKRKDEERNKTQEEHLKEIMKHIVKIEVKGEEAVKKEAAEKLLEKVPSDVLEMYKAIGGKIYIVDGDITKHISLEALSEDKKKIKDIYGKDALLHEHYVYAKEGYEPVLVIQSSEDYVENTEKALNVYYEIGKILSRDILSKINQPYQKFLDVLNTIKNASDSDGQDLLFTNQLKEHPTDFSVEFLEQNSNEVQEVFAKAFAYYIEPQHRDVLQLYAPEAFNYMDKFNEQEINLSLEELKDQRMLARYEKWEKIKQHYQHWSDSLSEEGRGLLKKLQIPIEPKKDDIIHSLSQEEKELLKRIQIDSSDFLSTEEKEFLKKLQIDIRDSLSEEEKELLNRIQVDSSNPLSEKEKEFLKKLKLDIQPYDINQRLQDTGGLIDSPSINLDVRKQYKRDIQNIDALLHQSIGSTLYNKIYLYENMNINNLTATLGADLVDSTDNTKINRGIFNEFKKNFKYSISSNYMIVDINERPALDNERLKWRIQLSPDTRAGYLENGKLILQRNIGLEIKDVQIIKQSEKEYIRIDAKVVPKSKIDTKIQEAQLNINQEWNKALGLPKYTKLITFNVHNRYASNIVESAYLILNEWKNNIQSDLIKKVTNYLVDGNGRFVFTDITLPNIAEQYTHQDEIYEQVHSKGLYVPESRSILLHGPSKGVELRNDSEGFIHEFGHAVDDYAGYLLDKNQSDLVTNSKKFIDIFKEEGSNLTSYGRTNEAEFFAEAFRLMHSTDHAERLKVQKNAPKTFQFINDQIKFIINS
Numbers without * were called inactive; ? = inconclusive. Unless noted, no stated cut-off is given here; in the data, active means inhibition above about 30%; inconclusive means no clear call, values can overlap the other calls; inactive means below that.

SMILES | BoNT-F LC inh | BoNT A protease | Autofluor counter | Anthrax LF inh2
Cc1ccc2[nH]c3c(c2c1)CN(C(=O)CN1c2ccc(F)cc2CCC1C)CC3 (stereo not drawn) | -11.4 | ? | 21807* | -8.2
O=C(NCCCO)C12CC3CC(CC(C3)C1)C2 | -1.5 | 0.1 | 7533 | -1.5
COc1cccc(C(O)C2OC(=O)c3ccccc32)c1OC (stereo not drawn) | -10.5 | -0.3 | 5833 | 3.4
O=C(OCCCN1CCCCC1)c1ccc(O)cc1 | -23.1 | 0.3 | 5888 | -4.0
CCN(CC)C(=O)[C@H]1CC(CC(=O)NCC23CC4CC(CC(C4)C2)C3)C(=O)N2CCc3c([nH]c4ccccc34)[C@]12C (stereo partly drawn) | -5.2 | -0.5 | 3684 | 0.2
CCOC(=O)CN1C(=O)CSc2ccccc21 | -5.8 | -2.9 | 24381* | 1.4
CCOc1ccc(N(C(C)C(=O)N2CCCC2)S(C)(=O)=O)cc1 (stereo not drawn) | ? | 1.2 | 3520 | 1.9
O=C1CC(N2CCN(c3ccc(Cl)c(Cl)c3)CC2)C(=O)N1 (stereo not drawn) | -1.9 | -0.8 | 21082* | -3.1
Cc1cc(OCc2nn[nH]n2)c2c3c(c(=O)oc2c1)CCC3 | 5.6 | 2.7 | 19295* | -3.3
O=C(CS(=O)(=O)c1ccc2ccccc2c1)N1CCCCCC1 | -2.4 | -0.4 | 4183 | 0.4
CCOc1ccc(NC(=O)c2ccc(F)c(S(=O)(=O)N3CCN(c4ccccn4)CC3)c2)cc1 | 0.8 | ? | 16376* | -2.2
COC(=O)c1cc(C)sc1NC(=O)c1cccnc1 | -9.7 | -7.2 | 24838* | -1.4
COc1cc2ccccc2ccc1=NO | -4.8 | -0.5 | 3632 | -4.0
Cc1ccccc1CSc1nnc(-c2cccs2)n1Cc1ccco1 | 1.1 | 0.4 | 4830 | -6.9
COCCNC(=O)CCN1N=C(c2ccccc2)CCC1=O | 6.6 | -0.8 | 3742 | -0.8
CCOC(=O)C1=NN(c2ccccc2)C2=NC(C)=C(C(=O)OC)C(c3cccs3)N12 (stereo not drawn) | -4.6 | -0.6 | 9628 | 1.8
COc1cccc(CN(C)C(=O)c2ccc(Oc3ccccc3)cc2)c1OC | -9.4 | -4.5 | 3048 | -2.4
OC1(c2ccc(Br)cc2)CCNCC1 | 1.6 | 0.2 | 11516 | 0.3
COc1cc2c(cc1OC)C(=O)CCC2 | -16.8 | -0.4 | 3962 | -8.7
O=C(N1CCN(c2ccccc2)CC1)C(F)(F)C(F)(F)F | -0.2 | 0.5 | 19895* | -4.1
CCn1c2ccccc2c2cc(NC(=O)c3cccc(OC)c3)ccc21 | -0.3 | 3.6 | 22832* | 2.8
COc1ccc(-n2cc(-c3ccccc3)c3c(N4CCN(CCO)CC4)ncnc32)cc1 | 7.5 | 7.2 | 20444* | -2.5
Cc1ccc(NCCC(=O)c2ccc(Cl)cc2)cc1C | -6.5 | -1.0 | 24235* | -1.3
CCCCOC(=O)C1=C(C)Nc2ncnn2C1c1ccc(OCC)c(OC)c1 (stereo not drawn) | 0.5 | 1.3 | 19529* | -5.0
Cc1ccccc1CSc1nnc(NC(=O)C2COc3ccccc3O2)s1 (stereo not drawn) | 4.2 | 5.4 | 20631* | -15.7
SMILES | BoNT-F LC inh | BoNT A protease | Autofluor counter | Anthrax LF inh2
CC(C)OCCCNC(=O)c1cccs1 | 0.6 | -0.9 | 22575* | 0.2
Cc1nn2c(-c3ccc(Cl)cc3)nnc2s1 | -2.3 | -0.3 | 23339* | -1.7
CCOC(=O)C(C)C1(O)c2ccccc2-c2ncccc21 (stereo not drawn) | -7.5 | ? | 23373* | -2.0
CC(C)c1ccc(NC(=O)CN2CCN(C(=O)C3CCCO3)CC2)cc1 (stereo not drawn) | -0.9 | -1.2 | 4487 | 2.1
Nc1ncnc2c1ncn2[C@@H]1O[C@H](CNCc2ccc(OCC(=O)Nc3nccs3)cc2)[C@@H](O)[C@H]1O | -5.3 | -0.7 | 3753 | -7.4
CCOC(=O)c1cc(NC(=O)c2ccc(OC)cc2)c(=O)oc1-c1ccccc1 | -2.2 | ? | 22500* | -3.7
Cc1ccc(-n2ccc(=O)c(C(=O)Nc3ccc(S(=O)(=O)Nc4nccs4)cc3)n2)cc1 | 4.3 | 1.9 | 4943 | -0.7
NS(=O)(=O)c1cccc(NC(=O)COC(=O)CN2C(=O)c3ccccc3C2=O)c1 | -5.6 | -0.1 | 3486 | -6.7
OC1(c2ccc(F)cc2)CCNC1 (stereo not drawn) | -0.9 | 0.1 | 23064* | -1.4
COc1ccc(OC(F)(F)F)cc1CC1(C)C(=O)Nc2ccc(-c3ccsc3)cc21 (stereo not drawn) | -3.4 | -0.3 | 3690 | 0.2
COc1ccc(-c2noc(CCCC(=O)Nc3ccc(C(N)=O)cc3)n2)cc1 | -4.7 | -5.2 | 22075* | 0.3
COC(Cc1ccccc1N1CCCC1=O)OC | 5.0 | 0.1 | 4143 | 2.4
Cn1c(-c2ccccc2)c(C=O)c2ccccc21 | -3.2 | -0.5 | 4523 | -5.1
C=CCn1c(SCC(=O)c2ccc(NS(=O)(=O)c3ccccc3)cc2)nnc1-c1cccs1 | 0.3 | ? | 20128* | -0.4
CC(C)N(C(=O)[C@H]1C[C@H](CC(=O)NCc2ccco2)C(=O)N2CCc3c([nH]c4ccc(Cl)cc34)[C@]12C)C(C)C | 5.3 | 0.0 | 4145 | 2.1
CC1CCCC(NC(=O)CSc2nnc(-c3cccnc3)o2)C1C (stereo not drawn) | 0.1 | 0.6 | 5162 | -4.5
CN(CC(=O)Nc1ccc(F)cc1)C(=O)C1CCCC1 | 28.4 | 8.5 | 4117 | 4.0
CC(C)C(OC(=O)Cn1nnc2ccccc21)C(=O)NC1CCCC1 (stereo not drawn) | -1.5 | -0.3 | 6128 | 2.4
CC(Sc1cccc[n+]1[O-])C(=O)NC1CCCCC1C (stereo not drawn) | 2.1 | -0.7 | 4192 | 0.3
Oc1ccc(/C=C/c2nc(-c3ccccc3O)n(-c3ccccc3)n2)cc1 | -4.3 | -2.3 | 24194* | -4.7
CC(C)(C)OC(=O)N1CC(O)CC1C(=O)OCC(=O)c1ccc(Cl)cc1 (stereo not drawn) | 7.8 | 6.9 | 20684* | -4.4
O=S(=O)(c1ccc(-c2nnc(SCc3ccccc3)o2)cc1)N1CCCC1 | 3.0 | ? | 19388* | 1.7
Cc1ccc(-c2nc3c(Cl)cc(Cl)cc3c(=O)n2O)cc1 | 4.8 | -0.6 | 3269 | -12.9
COc1cc(OC)c(OC)cc1CNCCNC(=O)c1nonc1N | -2.7 | -1.5 | 24547* | 0.6
CCOC(=O)/C=c1\s/c(=C\c2c(OC)ccc3ccccc23)c(=O)n1CC(=O)NCC1CCCO1 (stereo not drawn) | -6.4 | -2.0 | 16857* | -3.5
SMILES | BoNT-F LC inh | BoNT A protease | Autofluor counter | Anthrax LF inh2
COC(=O)c1cc(C(=O)OC)cc(N2C(=O)CC(NNC(=O)c3ccc(C)cc3)C2=O)c1 (stereo not drawn) | -8.1 | 0.0 | 2657 | 0.4
CCC(=O)Nc1sc2c(c1C(N)=O)CCC2 | 0.3 | 1.3 | 23030* | -5.9
COc1ccccc1NC(=O)c1ccc(S(=O)(=O)N2CCOCC2)cc1 | -4.3 | ? | 22270* | -4.9
CC(=O)C(C)Oc1ccc2c3c(c(=O)oc2c1)CCCCC3 (stereo not drawn) | 1.7 | ? | 19944* | -1.3
CCC(=O)N(CCC(c1ccco1)c1ccccc1OC)Cc1cccs1 (stereo not drawn) | -0.4 | 0.5 | 23755* | -1.2
O=C(NCC(=O)N1CCN(Cc2c(F)cccc2Cl)CC1)c1cccc(Cl)c1 | -29.8 | -21.7 | 8799 | -7.0
COCCN(CCOC)C(=O)CC(=O)N(CCOC)CCOC | 1.4 | 1.5 | 19259* | 1.1
